SMILES strings stand for the structures. Out of some 290,000 compounds screened, about 670 (0.23%) were called active. The sample as a whole holds a higher share of actives than the screen did. Unmarked numbers belong to inactive results.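 Rule for the calls: active = inhibition above a per-plate limit of that plate's mean compound inhibition plus 3 SD (cut at about 60% in these data); inactive = the rest.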

The source of these data is PubChem BioAssay AID1700 (The Scripps Research Institute Molecular Screening Center, 2009).

The nature of the experiment: suppression of KLF5 promoter-driven luciferase – DLD-1 cells, luminescence, primary screen (AID 1700).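 Note: 0% = DMSO wells and 100% = LY294002 at 200 µM; higher means less KLF5 promoter-driven luciferase light.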 Conditions: DLD-1 KLF5 promoter-luciferase reporter, at 5 µM, stronger effect = higher value. (In general: Reporter assays use an easily measured gene product as a stand-in for the process of interest.)
As a reminder, the inhibition is the change of the read-out against control, counted positive when it falls. Turning to `Cc1cccc(CN2CCC(n3nccc3NC(=O)c3ccccc3C)CC2)n1`, the inhibition is -34.2%.

For `CCOC(=O)CSC1=C(C#N)C(c2sccc2C)CC(=O)N1` (centres undefined), the inhibition was 63.2% (active).

For the compound `CCOc1ccccc1CN1CCN(C2CCC2)CC1CCO` (centres undefined), the inhibition is 12%. With `CCOC(=O)C(C)Sc1nc2ccccc2c(=O)n1CC1CCCCC1` (centres undefined), the inhibition was -3.75%. Consider `CCOCCCNc1c(CC)c(C)c(C#N)c2nc3ccccc3n12`, for which the inhibition is -21.6%. On to `Cc1nn(C(C)C(=O)N2CCOCC2)c(=O)c2nn(-c3ccccc3)c(C)c12` (centres undefined), for which the inhibition was -19%. Turning to `CCC(=O)NC(Nc1nc2ccc(C)cc2s1)(C(=O)OC)C(F)(F)F` (centres undefined), the inhibition is 21.2%. In the case of `CCN1C(=O)/C(=C2/Sc3ccc(OC)cc3N2C)SC1=Nc1ccc(C)cc1` it was -15.8%. For `COc1ccccc1N1CCN(C(=O)c2cc(=O)c3cc(C)cc(C)c3o2)CC1`, the inhibition was 88.2% (active). Take `COc1cc(/C=N/NC(=O)c2ccc(N3CCCC3=O)cc2)ccc1O`: the inhibition was -6.57%. `Cc1ccc(CSc2nsc(C)c2C#N)cc1`: the inhibition is -19.4%. As for `O=C(Nc1ccccc1C(=O)NCC1CCCO1)c1ccccc1F` (centres undefined), the inhibition was -10.3%. Turning to `CCOC(=O)c1sc(/N=C/Nc2nc(C)c(C(=O)OCC)s2)nc1C`, the inhibition is 6.72%. As for `C[C@@H]1C[C@@H]2O[C@H]2/C=C\C=C\C(=O)Cc2c(Cl)c(O)cc(O)c2C(=O)O1`, the inhibition was 64.1% (active).

Regarding `COc1ccc(/C=N/NC(=O)c2ccccc2)cc1OS(=O)(=O)c1ccccc1`, the inhibition was -22.4%. For the compound `O=C(NCc1cc(F)cc(C(F)(F)F)c1)C1CCC(=O)N(C2CCCC2)C1` (centres undefined), the inhibition was 11.8%. Take `O=c1cc(-c2ccccc2)[nH]c2cc(F)ccc12`: the inhibition was 73.5% (active). In the case of `COc1cccc(/C=N/Nc2ncc(C(F)(F)F)cc2Cl)c1O`, the inhibition was 101% (active). In the case of `Cc1ccc(/C=N/NC(=O)c2cc3ccccc3cc2O)o1`, the inhibition was -47.3%. Regarding `CC(C)CNS(=O)(=O)c1ccc(C(=O)Nc2ccc3c(c2)OCO3)cc1`, the inhibition is -18.9%. For `COc1cccc(/C=N/NC(=O)c2[nH]nc3c2CCc2ccccc2-3)c1O`, the inhibition was 5.06%. With `O=C(NC(Nc1nc2ccc([N+](=O)[O-])cc2s1)(C(F)(F)F)C(F)(F)F)c1ccccc1` the figure was 67.7% (active); with `CCN1CCCC1CNC(=O)c1cc2cc(OC)c(OC)cc2[nH]1` (centres undefined), -5.17%.

Take `N#CCC(=O)NC1CCC(CC2CCC(NC(=O)CC#N)CC2)CC1` (centres undefined): the inhibition was -13.8%. Regarding `Clc1ccc(N/N=C/c2cccs2)nn1`, the inhibition was -13.3%.

With `Cc1ccc(C(=O)N2CC(=O)Nc3ccc(F)cc3C2c2ccc(F)cc2)cc1` (centres undefined), the inhibition was -4.39%. Regarding `O=C(CSc1nc(C2CC2)nc2ccccc12)Nc1cccc(O)c1`, the inhibition is -13.5%. As for `Cn1cc(S(=O)(=O)Nc2ccc(Cl)cc2Cl)c(=O)n(C)c1=O`, the inhibition was -22.9%. On to `COc1ccc(NC(=O)CCNC(=O)Cn2cnc3sc4c(c3c2=O)CCCC4)cc1OC`, for which the inhibition was -21.6%.
